High-throughput results from PubChem.
This is a sample that favours compounds with a hit; in the whole collection about 3.1% have one here.
TR SRC2 fluor cs – Total Fluorescence Counterscreen for Inhibitors of the Interaction of Thyroid Hormone Receptor and Steroid Receptor Coregulator 2. AID 1479, 2009. 280,000 tested, 0.29% active. TRb/SRC2 Texas Red total fluorescence interference. Potency, µM (doses to about 106 µM), inactives show at the top dose fluorescence change, negative = quenching; active = well fitted curve in either direction with a large enough effect; inconclusive = small, poorly fitted or top-dose-only effect
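Human TRb ligand-binding domain at 0.6 uM with 20 nM Texas Red SRC2 peptide in Tris buffer containing 1 uM T3 and 5% DMSO, incubated with compound 5 h at ambient temperature. Total fluorescence (555/632 nm) calculated as parallel + 2 × perpendicular.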
Tau FP inhib – qHTS for Inhibitors of Tau Fibril Formation, Fluorescence Polarization | Microtubule-associated protein tau (Homo sapiens), P10636 | K18 P301L tau heparin fibrillization, Alexa594 FP, 6 h | Potency, µM (titrated, usually from 57.7 µM), inactives show at the highest dose activity, negative = inhibition, actives largely listed as inhibitors | 280,000 tested, 0.39% active | AID 1468, 2008; note: nearly all actives have a fitted effect of over 55% in size
Target sequence (P10636 561-689 P618L limits assumed): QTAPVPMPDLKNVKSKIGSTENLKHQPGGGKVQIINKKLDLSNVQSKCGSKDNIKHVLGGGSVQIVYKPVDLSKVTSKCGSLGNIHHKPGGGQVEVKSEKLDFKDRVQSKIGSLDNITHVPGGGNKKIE
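Recombinant K18 P301L […], labeled with Alexa 594 at 0.24 uM over 15 uM unlabeled; heparin inducer 20 uM final; 37 C, 6 hr; FP endpoint.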
Tau fluor cs – Counterscreen qHTS for Inhibitors of Tau Fibril Formation, Fluorescence Polarization; Potency, µM (doses to about 57.7 µM), without a hit: at the top dose activity change, negative = decrease; 280,000 tested, 0.93% active; tau K18 P301L Alexa594 fluorescence, heparin fibrillization; AID 1463, 2008; note: nearly all actives have a fitted effect of over 55% in size
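Human tau K18 P301L (15 uM unlabeled, 0.24 uM Alexa 594-labeled) in 100 mM sodium acetate pH 7 with 20 uM heparin, 6 hr at 37 C. ThT 30 uM added, 1 hr ambient; Alexa 594 FP and total fluorescence read at 555/632 nm.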
Tau ThT inhib – qHTS for Inhibitors of Tau Fibril Formation, Thioflavin T Binding | 270,000 tested, 2.1% active | recombinant tau K18 P301L (four-repeat tau fragment), heparin-induced fibrillization, ThT fluorescence | Microtubule-associated protein tau (Homo sapiens), P10636 | Potency, µM (titrated, usually from 57.4 µM), without a hit: at the top dose activity, negative = inhibition, actives largely listed as inhibitors | AID 1460, 2008; note: nearly all actives have a fitted effect of over 55% in size
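Heparin-induced fibrillization of the P301L-mutant K18 repeat-domain fragment of human tau was followed by ThT binding in quantitative high-throughput format.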
TRb SRC2 PPI – qHTS for Inhibitors of the Interaction of Thyroid Hormone Receptor and Steroid Receptor Coregulator 2; 280,000 tested, 0.065% active; TRbeta-SRC2 peptide binding, fluorescence polarization; receptor liganded with 1 µM T3; Potency, µM (titrated, usually from 106 µM), for inactives: top-dose activity change, negative = inhibition, most hits filed as inhibitors;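 note: plate controls were bound peptide for no effect and peptide without receptor for full effect; nearly all actives have a fitted effect of over 50% in size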
Target sequence (P10828 whole entry, looked up): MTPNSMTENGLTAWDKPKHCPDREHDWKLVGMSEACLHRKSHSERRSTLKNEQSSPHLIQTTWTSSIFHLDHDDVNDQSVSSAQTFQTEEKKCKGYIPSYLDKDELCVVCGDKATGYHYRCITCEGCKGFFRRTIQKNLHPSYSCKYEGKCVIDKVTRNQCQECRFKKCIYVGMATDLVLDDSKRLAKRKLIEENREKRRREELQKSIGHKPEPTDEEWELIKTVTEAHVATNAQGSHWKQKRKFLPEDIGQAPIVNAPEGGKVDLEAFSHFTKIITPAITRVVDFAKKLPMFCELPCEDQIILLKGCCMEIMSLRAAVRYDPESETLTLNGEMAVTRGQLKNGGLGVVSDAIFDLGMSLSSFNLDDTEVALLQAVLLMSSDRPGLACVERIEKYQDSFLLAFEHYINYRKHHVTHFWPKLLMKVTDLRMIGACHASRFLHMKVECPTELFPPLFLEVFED
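TRb LBD 0.6 uM + Texas Red SRC2 peptide 20 nM, 1 uM T3, Tris buffer w/ 5% DMSO; compound pinned, 5 h RT; FP read ex 555/em 632; normalized to unbound and bound controls.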
Active calls of the source: *; ? = inconclusive; . = not tested or not shown; [ ] = remark or other dose. Unless noted, calls come from the whole dose curve; as a rule, active = well fitted curve in the direction sought with a large enough effect; inconclusive = small, poorly fitted or top-dose-only effect, or another doubt; inactive = no such curve, though single readings can be large; an effect the other way counts as inactive or inconclusive. Unless noted, % is set by controls: 0 for no effect and ±100 for the full control effect; potency is the fitted concentration of half-maximal effect.

SMILES	TR SRC2 fluor cs	Tau FP inhib	Tau fluor cs	Tau ThT inhib	TRb SRC2 PPI
Cc1[nH]c2ccccc2c1/C=N/NC(=O)c1cc(-c2ccccc2)n[nH]1	-18%	?	16µM*[quencher]	.	19%
COc1ccc(-c2noc(-c3cccnc3N3CCN(c4ccc(OC)cc4)CC3)n2)cc1	-3%	-4%	2%	1%	6%
CC(=O)c1ccc(NS(=O)(=O)c2ccc3[nH]c4c(c3c2)CCCCCC4)cc1	1%	?	10µM*[quencher]	6%	1%
CCC(C(=O)OCC(=O)Nc1cccc(C(C)=O)c1)c1ccccc1 (stereo not given)	1%	-7%	-19%	-9%	0%
CC1CCCN(C(=S)Nc2ccc(Nc3ccccc3)cc2)C1 (stereo not given)	-6%	?	13µM*[quencher]	?	-3%
CCOC(=O)c1sc(NC(=O)Nc2cccc(Cl)c2)cc1C	-1%	?	3.5µM*[quencher]	-23%	-10%
CCOc1ccc(NC(=S)NNc2ccnc3cc(Cl)ccc23)cc1	-1%	-4%	?	13µM*	-7%
CC(C)CC(C)(O)C#CC(C)(O)CC(C)C (stereo not given)	-2%[201 µM]	.	.	.	2%[201 µM]
O=C(c1cc(-c2ccc(Cl)cc2)on1)N(Cc1cccc(F)c1)Cc1ccco1	-1%	-5%	-19%	-2%	-2%
CCOC(=O)Cc1c(C)c2ccc(N(CC)CC)cc2oc1=O	-8%	?	-29%	14µM*	?
O=c1cc(-c2ccccc2)nc(SCc2nc(-c3ccccc3Cl)no2)[nH]1	-2%	-11%	-10%	3%	-2%
CC(C)(C)C1CCc2onc(C(=O)Nc3sc4c(c3C#N)CCCC4)c2C1 (stereo not given)	3%	?	-20%	32µM*	-11%
COC(=O)c1sc2cccc(F)c2c1S(=O)(=O)N1CCN(c2ccccc2OC)CC1	4%	0%	?	-6%	-3%
C=CCCCCCCCCC=O	-1%[201 µM]	.	.	.	-5%[201 µM]
Cc1cc(C)cc(NC(=O)CC(C)n2nc(C)cc2C)c1 (stereo not given)	-34%	-13%	-8%	2%	0%
CC1(C)Cc2c(sc3[nH]c(=S)n(Cc4ccco4)c(=O)c23)CO1	-15%	?	-26%	28µM*	3%
Cc1ccc(C(=O)c2coc3cc([N+](=O)[O-])c(O)c([N+](=O)[O-])c23)cc1	?	-1%	-28%	3.5µM*	-11%
CN(c1ccc(O)cc1)c1nc(-c2cccs2)cs1	-2%	4%[2.34 µM]	5%[2.34 µM]	-2%	1%
CC(=O)C1(O)Cc2c(O)c3c(c(O)c2C(OC2CC(N)C(O)C(C)O2)C1)C(=O)c1c(O)cccc1C3=O (stereo not given)	45µM*[fluorescent]	.	.	.	25µM*
CS(=O)(=O)C1=NSC2=NC(=O)/C(=C\c3ccc(-c4ccccc4)o3)C(=N)N21	-10%	12%	-4%	?	3%
CCOC(=O)C1CCC(CN(Cc2cccc(Br)c2)S(=O)(=O)c2ccc(C)cc2)CC1 (stereo not given)	-3%	-8%	-5%	1%	6%
COc1ccc(NC(=O)c2cc3cccc(OC)c3oc2=Nc2ccc(C(=O)O)cc2)cc1OC	-14%	?	?	14µM*	4%
CC1(C)C(=O)C=C[C@]2(C)C1CC(=O)[C@]1(C)C2CC[C@@]2(C)C(c3ccoc3)OC(=O)C3O[C@@]321 (stereo not given in full)	2%	-6%	-25%	?	-3%
CCOc1ccc(C(=O)Nc2ccc3nc(SCC(=O)N(C)c4ccccc4)sc3c2)cc1	-12%	?	?	-5%	7%
O=C(O)CCN1C(=O)/C(=C\c2ccncc2)SC1=S	1%	2%	4%	-20%	4%
SMILES	TR SRC2 fluor cs	Tau FP inhib	Tau fluor cs	Tau ThT inhib	TRb SRC2 PPI
Clc1ccc(/C(Cc2nc3ccccc3[nH]2)=N\Nc2ccccc2)cc1	1%	-8%	13µM*[quencher]	?	-9%
Cc1ccc(/C=C2\C(=O)Nc3ccccc32)o1	0.11µM*[quencher]	-3%	1%	5%	-13%[53 µM]
[O-]/C(=C(\C(=S)Nc1cccc2ccccc12)[n+]1ccccc1)c1ccc(OC(F)F)cc1	-1%	-9%	-27%	?	3%
CCCCCSc1nc2sc3c(c2c(=O)n1-c1ccc(OC)cc1)CCN(C(C)=O)C3	22µM*[quencher]	-8%	-19%	?	?
Cc1ccc(Cn2cc(/C=N/Nc3ccc([N+](=O)[O-])cn3)c3ccccc32)cc1	-3%	12%	11µM*[quencher]	10µM*	1%
CN1C(=O)/C(=C\c2cc(N=Nc3ccccc3)ccc2O)SC1=S	9%	?	4.5µM*[quencher]	3.5µM*	10%
O=C(c1ccc(Cl)c([N+](=O)[O-])c1)N(Cc1cccc(Cl)c1)C1CCS(=O)(=O)C1 (stereo not given)	112µM*[quencher]	-4%	-8%	2%	-13%
OC[C@@H]1[C@@H](c2ccc(F)cc2)C(c2ccc(F)cc2)=NN1c1ccccc1	-4%	-1%[81.3 µM]	28µM*[quencher]	?	1%
CCCCNc1sc(S(=O)(=O)CC)nc1S(=O)(=O)c1ccc(C)cc1	-3%	-10%	-24%	-5%	-3%
NC(=O)[C@@H]1CCCNc2c(I)cc([N+](=O)[O-])cc2C(=O)N[C@@H](CCCN=C(N)N)C(=O)N[C@@H](CCCN=C(N)N)C(=O)N1	-2%	-11%	?	28µM*	-3%
O=C(Cn1c(=O)n(Cc2ccc(C(=O)NCc3ccccc3Cl)cc2)c(=O)c2ccccc21)Nc1ccc(F)c(Cl)c1	0%	14µM*	-17%	-2%	-2%
Cc1cc(C)c(OCC(=O)N(Cc2ccco2)Cc2ccco2)c(C)c1	-1%	0%	-6%	?	-10%
CCCOc1ccc(NC(=O)CC2C(=O)N(CC)C(=S)N2CCCN2CCN(Cc3ccccc3)CC2)cc1 (stereo not given)	-1%	-13%	?	?	1%
CCN1/C(=C2\OC(=S)N(C)C2=O)C=Cc2ccccc21	2%	-1%	-13%	?	?
Cc1cc(N2CCOCC2)nc2ccc(NC(=S)NCc3ccc4c(c3)OCO4)cc12	-1%	?	14µM*[quencher]	?	6%
CCC1CC=CC2C1C(=O)N(Cc1ccccc1)C2c1ccc2ccccc2c1 (stereo not given)	1%	.	.	.	2%
CSc1nncc(/C(C)=N\Nc2ccccc2)n1	1%	-3%	-8%	2.8µM*	-1%
O=C(Nc1cccc(Cl)c1)Nc1cc(S(=O)(=O)N2CCOCC2)ccc1N1CCCC1	-3%	-2%	14µM*[quencher]	-1%	-1%
CCN1CCN(C(=O)c2nn(-c3ccccc3)c(=O)c3ccccc23)CC1	0%	-1%	-6%	-3%	4%
c1ccc(COc2ccc(Nc3ncnc4nc[nH]c34)cc2)cc1	1%	18%	14µM*[quencher]	?	1%
Cc1ccc(-c2nn(-c3ccccc3)cc2/C=C2\SC(=S)N(CC(=O)O)C2=O)cc1	-3%	-4%	-12%	18µM*	13%
Cc1cccc(CNc2cc(-c3ccc(N(C)C)cc3)ncn2)c1	-1%	?	?	?	-4%
